# According to the supplement of paper PMC12282887:
# ± gives the standard deviation of the averaged measurements.
# System: E. coli BW25113 marRABp lux reporter
# Experiment: promoter activity interaction Z-score (Lux/OD deviation from empty-vector control); higher = stronger promoter induction by the compound
# Experimental: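 E. coli BW25113 (wild type or ΔmarA/ΔsoxS/Δrob) carrying pTU175 luxCDABE promoter reporters was grown in LB in 384-well plates at 37°C with each of 94 compounds at 4 two-fold concentrations, in biological duplicates. Luminescence and OD600 were read every 30 min for 12 h and integrated as AUC over 8 h (0-8 h WT, 1-9 h mutants). Lux AUC was divided by OD AUC; the interaction score is the residual of a Huber robust fit of each promoter against the empty-vector control, then Z-transformed per promoter.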
smiles,measurement,setting,value
N[C@@H](C(=O)N[C@@H]1C(=O)N2C(C(=O)O)=C(Cl)CS[C@H]12)c1ccccc1 [Cefaclor],promoter activity interaction Z-score,"0.11 µg/ml, genetic background: wild type",-0.22 ± 0.046
same,promoter activity interaction Z-score,"0.11 µg/ml, genetic background: ΔmarA",-0.342 ± 0.017
same,promoter activity interaction Z-score,"0.11 µg/ml, genetic background: Δrob",0.00564 ± 0.3
same,promoter activity interaction Z-score,"0.11 µg/ml, genetic background: ΔsoxS",0.0816 ± 0.011
same,promoter activity interaction Z-score,"0.23 µg/ml, genetic background: wild type",0.101 ± 0.062
same,promoter activity interaction Z-score,"0.23 µg/ml, genetic background: ΔmarA",-0.215 ± 0.016
same,promoter activity interaction Z-score,"0.23 µg/ml, genetic background: Δrob",-0.0669 ± 0.059
same,promoter activity interaction Z-score,"0.23 µg/ml, genetic background: ΔsoxS",-0.244 ± 0.22
same,promoter activity interaction Z-score,"0.46 µg/ml, genetic background: wild type",-0.245 ± 0.15
same,promoter activity interaction Z-score,"0.46 µg/ml, genetic background: ΔmarA",0.298 ± 0.42
same,promoter activity interaction Z-score,"0.46 µg/ml, genetic background: Δrob",0.0148 ± 0.0067
same,promoter activity interaction Z-score,"0.46 µg/ml, genetic background: ΔsoxS",-0.145 ± 0.23
O=C(/C=C/C=C/c1ccc2c(c1)OCO2)N1CCCCC1 [Piperine],promoter activity interaction Z-score,"17.8 µg/ml, genetic background: wild type",-0.274 ± 0.019
same,promoter activity interaction Z-score,"17.8 µg/ml, genetic background: ΔmarA",-0.301 ± 0.051
same,promoter activity interaction Z-score,"17.8 µg/ml, genetic background: Δrob",-0.434 ± 0.098
same,promoter activity interaction Z-score,"17.8 µg/ml, genetic background: ΔsoxS",-0.317 ± 0.29
same,promoter activity interaction Z-score,"35.7 µg/ml, genetic background: wild type",-0.476 ± 0.17
same,promoter activity interaction Z-score,"35.7 µg/ml, genetic background: ΔmarA",-0.752 ± 0.41
same,promoter activity interaction Z-score,"35.7 µg/ml, genetic background: Δrob",-0.43 ± 0.21
same,promoter activity interaction Z-score,"35.7 µg/ml, genetic background: ΔsoxS",-0.378 ± 0.24
same,promoter activity interaction Z-score,"71.3 µg/ml, genetic background: wild type",-0.335 ± 0.037
same,promoter activity interaction Z-score,"71.3 µg/ml, genetic background: ΔmarA",-0.48 ± 0.25
same,promoter activity interaction Z-score,"71.3 µg/ml, genetic background: Δrob",-0.399 ± 0.2
same,promoter activity interaction Z-score,"71.3 µg/ml, genetic background: ΔsoxS",-0.463 ± 0.46
same,promoter activity interaction Z-score,"142.7 µg/ml, genetic background: wild type",-0.425 ± 0.28
same,promoter activity interaction Z-score,"142.7 µg/ml, genetic background: ΔmarA",-0.375 ± 0.13
same,promoter activity interaction Z-score,"142.7 µg/ml, genetic background: Δrob",-0.33 ± 0.27
same,promoter activity interaction Z-score,"142.7 µg/ml, genetic background: ΔsoxS",-0.0869 ± 0.48
CN(C)C(=N)NC(=N)N [Metformin],promoter activity interaction Z-score,"20.7 µg/ml, genetic background: wild type",-0.244 ± 0.08
same,promoter activity interaction Z-score,"20.7 µg/ml, genetic background: ΔmarA",0.0455 ± 0.11
same,promoter activity interaction Z-score,"20.7 µg/ml, genetic background: Δrob",-0.139 ± 0.14
same,promoter activity interaction Z-score,"20.7 µg/ml, genetic background: ΔsoxS",-0.145 ± 0.0015
same,promoter activity interaction Z-score,"41.4 µg/ml, genetic background: wild type",-0.1 ± 0.072
same,promoter activity interaction Z-score,"41.4 µg/ml, genetic background: ΔmarA",-0.132 ± 0.1
same,promoter activity interaction Z-score,"41.4 µg/ml, genetic background: Δrob",-0.0299 ± 0.073
same,promoter activity interaction Z-score,"41.4 µg/ml, genetic background: ΔsoxS",-0.0239 ± 0.17
same,promoter activity interaction Z-score,"82.8 µg/ml, genetic background: wild type",-0.104 ± 0.063
same,promoter activity interaction Z-score,"82.8 µg/ml, genetic background: ΔmarA",-0.195 ± 0.23
same,promoter activity interaction Z-score,"82.8 µg/ml, genetic background: Δrob",-0.113 ± 0.043
same,promoter activity interaction Z-score,"82.8 µg/ml, genetic background: ΔsoxS",-0.0656 ± 0.052
same,promoter activity interaction Z-score,"165.6 µg/ml, genetic background: wild type",-0.551 ± 0.065
same,promoter activity interaction Z-score,"165.6 µg/ml, genetic background: ΔmarA",-0.242 ± 0.025
same,promoter activity interaction Z-score,"165.6 µg/ml, genetic background: Δrob",-0.0241 ± 0.2
same,promoter activity interaction Z-score,"165.6 µg/ml, genetic background: ΔsoxS",0.145 ± 0.22
